# Data reported in PubChem BioAssay.
# The source made the active and inactive calls.
# Tests used:
# [1] = system: Plasmodium falciparum Sir2 (PF13_0152, Sir2A); assay: pfSir2 binders on small-molecule microarrays, primary screen, biochemical, small-molecule microarray, 635 nm fluorescence (AID 1098); details: small-molecule microarray binding, fluorescence 635 nm; higher = more signal;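 also: score merges spot fluorescence intensity with its signal-to-noise ratio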
# [2] = small-molecule microarray binders of probe aDKK1, primary screen, biochemical, biotinylated probe, 635/667 nm fluorescence (AID 1099); details: higher = more signal;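 also: score merges 667nm spot fluorescence with signal to noise across triplicate slides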
# [3] = small-molecule microarray binders of probe aCHRDL2, primary screen, biochemical, biotinylated probe, 635/667 nm fluorescence (AID 1100); details: higher = more signal
# [4] = splicing luciferase reporter signal modulators, primary screen, spliceosome inhibition project, cell-based, HEK293, splice +/- reporter (AID 1101); details: luminescence, 24 h, higher = more signal, called active from +8 up or from −8 down;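 also: HEK293 cells carrying a splicing-competent luciferase reporter gene; test concentration not given here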
# [5] = target: Fibroblast growth factor 10 (Homo sapiens) (UniProt O15520); assay: FGF10 binders on small-molecule microarrays, primary screen, biochemical, small-molecule microarray, 635 nm fluorescence (AID 1102); details: FGF10 binding, fluorescence 635 nm, higher = more signal
# [6] = system: glycogen synthase kinase-3 (GSK3A per assay name; protocol says GSK3B); assay: GSK3 binders on small-molecule microarrays, primary screen, biochemical, small-molecule microarray, 635 nm fluorescence, GSK3A (AID 1103); details: small-molecule microarray binding, fluorescence 635 nm; higher = more signal; also: the record names both GSK3A and GSK3B
# [7] = target: Epidermal growth factor receptor (Homo sapiens) (UniProt P00533); assay: EGFR binders on small-molecule microarrays, primary screen, biochemical, small-molecule microarray, 635 nm fluorescence (AID 1104); details: EGFR binding, higher = more signal;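 also: score merges 667 nm emission intensity with spot signal to noise over triplicate slides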
# [8] = target: Follistatin-related protein 3 (Homo sapiens) (UniProt O95633); assay: FSTL3 binders on small-molecule microarrays, primary screen, biochemical, small-molecule microarray, 635 nm fluorescence (AID 1105); details: FSTL3 binding, higher = more signal;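 also: score merges emission near 667 nm and signal to noise per printed spot across three slides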
# [9] = target: Dickkopf-related protein 1 (Homo sapiens) (UniProt O94907); assay: DKK1 binders on small-molecule microarrays, primary screen, biochemical, small-molecule microarray, 635 nm fluorescence scan (AID 1106); details: DKK1 binding, higher = more signal;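 also: score merges emission near 667 nm with signal to noise over three replicate slides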
# [10] = system: Inhibin beta A chain (activin A); assay: INHBA (activin A) binders on microarrays, primary screen, biochemical, small-molecule microarray, 635 nm fluorescence scan (AID 1107); details: small-molecule microarray binding, higher = more signal;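 also: mouse activin A protein probed at 4.33 µg/mL on printed slides; score merges bound-protein fluorescence near 667 nm with spot signal-to-noise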
# [11] = system: Human papillomavirus type 1a protein E7 (residues 44-93); assay: HPV1a E7 fragment binders on microarrays, primary screen, biochemical, small-molecule microarray, residues 44-93, 635 nm fluorescence (AID 1108); details: small-molecule microarray binding, fluorescence 635 nm; higher = more signal;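 also: E7 fragment applied at 1 µg/mL in TBST for 1 h at 4 C; score combines spot fluorescence with its signal to noise ratio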
# [12] = modulators of HCV replicon luciferase signal, primary screen, HCV replication inhibitor project, Huh7 cells, luciferase reporter (AID 1109); details: 48 h, higher = more signal;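 also: huh7 hepatoma cells harbouring a luciferase neomycin HCV replicon reporter; luciferase luminescence as measure of HCV replicon replication; test concentration not given here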
# [13] = target: Left-right determination factor 2 (Homo sapiens) (UniProt O00292); assay: LEFTY2 binders on small-molecule microarrays, primary screen, biochemical, small-molecule microarray, 635 nm fluorescence scan (AID 1110); details: LEFTY2 binding, higher = more signal
# [14] = target: Calmodulin-1 (Homo sapiens) (UniProt P0DP23); assay: CALM1 binders on microarrays, EGTA buffer, profiling panel, biochemical, small-molecule microarray, Cy5-labelled CALM1 (AID 1111); details: Cy5-CALM1 binding fluorescence, higher = more signal;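 also: labelled calmodulin applied in Tris saline Tween buffer holding calcium plus EGTA and DTT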
# [15] = target: Calmodulin-1 (Homo sapiens) (UniProt P0DP23); assay: calcium-bound CALM1 binders on microarrays, profiling panel, artefact control for SMM control-protein annotation, biochemical, small-molecule microarray, Cy5-labelled CALM1, plus calcium (AID 1112); details: Cy5-CALM1 binding fluorescence, higher = more signal;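 also: score merges spot fluorescence with signal to noise from triplicate slides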
# [16] = small-molecule microarray binders of probe aWnt5a, primary screen, biochemical, biotinylated probe, 635/667 nm fluorescence (AID 1113); details: higher = more signal;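 also: score merges 667 nm fluorescence intensity with signal-to-noise per printed feature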
# [17] = small-molecule microarray binders of probe aShh, primary screen, biochemical, biotinylated probe, 635/667 nm fluorescence (AID 1114); details: higher = more signal;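 also: probe is biotin-labelled aShh protein from a stem cell growth factor screen; measures binding of labelled protein to compounds printed on the slide; score merges feature fluorescence at 667 nm with signal-to-noise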
# [18] = small-molecule microarray binders of probe aNog, primary screen, biochemical, biotinylated probe, 635/667 nm fluorescence (AID 1115); details: higher = more signal;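 also: probe is biotinylated aNog protein used at 0.15 µg/mL for 1 h at 4 C; z-score combines 667 nm fluorescence of each spot with its signal to noise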
# [19] = target: Torsin-1A-interacting protein 1 (Homo sapiens) (UniProt Q5JTV8); assay: LAP1 binders from COS7 cell lysate, primary screen, small-molecule microarray, 635/667 nm fluorescence (AID 1116); details: COS7-hLAP1 lysate binding, 635 nm fluorescence, higher = more signal
# [20] = target: Alpha-bungarotoxin (Bungarus multicinctus) (UniProt P60615); assay: alpha-bungarotoxin binders on microarray, profiling panel, artefact control for SMM control protein annotation, biochemical, small-molecule microarray, Alexa647 label, 635/667 nm fluorescence (AID 1117); details: alpha-BTX-A647 binding fluorescence, higher = more signal
# Alpha-bungarotoxin (Bungarus multicinctus), sequence (P60615 whole entry, looked up): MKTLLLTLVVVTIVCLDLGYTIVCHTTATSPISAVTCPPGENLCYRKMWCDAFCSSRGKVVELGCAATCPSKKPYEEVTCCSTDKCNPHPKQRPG
# Dickkopf-related protein 1 (Homo sapiens), sequence (O94907 whole entry, looked up): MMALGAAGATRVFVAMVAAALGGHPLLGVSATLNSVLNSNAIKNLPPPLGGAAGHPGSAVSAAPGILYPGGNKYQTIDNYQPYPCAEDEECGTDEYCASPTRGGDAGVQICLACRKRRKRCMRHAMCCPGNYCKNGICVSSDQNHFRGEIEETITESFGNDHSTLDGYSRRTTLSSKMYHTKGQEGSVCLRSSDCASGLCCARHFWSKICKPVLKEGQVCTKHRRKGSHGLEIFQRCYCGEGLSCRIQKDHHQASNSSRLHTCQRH
# Torsin-1A-interacting protein 1 (Homo sapiens), sequence (Q5JTV8 whole entry, looked up): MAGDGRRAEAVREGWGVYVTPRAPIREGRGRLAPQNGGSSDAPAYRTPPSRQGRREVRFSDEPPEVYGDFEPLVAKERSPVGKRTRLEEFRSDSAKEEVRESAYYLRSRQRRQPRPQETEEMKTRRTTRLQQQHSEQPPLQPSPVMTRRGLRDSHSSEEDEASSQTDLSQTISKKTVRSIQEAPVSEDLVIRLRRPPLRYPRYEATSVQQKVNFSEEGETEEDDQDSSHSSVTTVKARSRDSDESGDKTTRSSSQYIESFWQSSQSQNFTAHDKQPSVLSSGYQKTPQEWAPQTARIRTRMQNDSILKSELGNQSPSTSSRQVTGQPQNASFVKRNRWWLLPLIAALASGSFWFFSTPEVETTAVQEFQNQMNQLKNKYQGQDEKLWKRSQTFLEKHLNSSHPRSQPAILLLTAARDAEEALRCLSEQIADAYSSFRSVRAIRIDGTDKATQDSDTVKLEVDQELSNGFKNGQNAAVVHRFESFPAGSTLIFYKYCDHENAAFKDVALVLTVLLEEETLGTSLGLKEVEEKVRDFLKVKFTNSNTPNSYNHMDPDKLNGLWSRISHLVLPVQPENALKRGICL
# Epidermal growth factor receptor (Homo sapiens), sequence (P00533 whole entry, looked up): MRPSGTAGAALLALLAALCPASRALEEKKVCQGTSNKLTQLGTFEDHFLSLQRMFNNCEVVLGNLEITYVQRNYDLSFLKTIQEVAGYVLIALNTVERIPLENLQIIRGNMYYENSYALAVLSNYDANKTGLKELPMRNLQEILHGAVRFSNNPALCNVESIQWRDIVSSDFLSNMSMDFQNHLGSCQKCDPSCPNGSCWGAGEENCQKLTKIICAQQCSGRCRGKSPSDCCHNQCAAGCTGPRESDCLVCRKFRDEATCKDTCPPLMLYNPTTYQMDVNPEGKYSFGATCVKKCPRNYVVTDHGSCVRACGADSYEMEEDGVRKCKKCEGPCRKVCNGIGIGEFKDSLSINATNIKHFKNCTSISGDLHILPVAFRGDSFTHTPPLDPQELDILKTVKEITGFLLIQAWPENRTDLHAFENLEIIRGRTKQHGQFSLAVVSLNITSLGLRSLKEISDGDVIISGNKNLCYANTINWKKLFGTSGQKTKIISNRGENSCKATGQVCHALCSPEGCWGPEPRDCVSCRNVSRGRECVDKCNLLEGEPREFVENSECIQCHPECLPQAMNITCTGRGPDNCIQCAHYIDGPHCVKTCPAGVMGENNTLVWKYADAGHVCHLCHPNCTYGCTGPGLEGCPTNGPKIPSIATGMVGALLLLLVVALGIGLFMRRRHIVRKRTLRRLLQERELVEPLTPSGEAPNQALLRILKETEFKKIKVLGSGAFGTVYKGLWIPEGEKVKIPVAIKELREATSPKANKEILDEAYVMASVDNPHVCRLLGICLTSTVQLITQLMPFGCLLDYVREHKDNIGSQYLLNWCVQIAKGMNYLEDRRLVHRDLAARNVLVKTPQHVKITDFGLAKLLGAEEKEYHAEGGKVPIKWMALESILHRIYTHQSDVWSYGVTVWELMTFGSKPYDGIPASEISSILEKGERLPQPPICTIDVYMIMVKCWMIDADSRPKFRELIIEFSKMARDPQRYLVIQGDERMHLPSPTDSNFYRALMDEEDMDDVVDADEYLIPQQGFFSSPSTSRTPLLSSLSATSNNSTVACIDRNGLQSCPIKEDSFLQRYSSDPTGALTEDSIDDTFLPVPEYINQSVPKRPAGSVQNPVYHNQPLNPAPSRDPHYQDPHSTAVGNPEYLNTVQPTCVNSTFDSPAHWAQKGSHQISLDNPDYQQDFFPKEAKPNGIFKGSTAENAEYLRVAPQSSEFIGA
# Fibroblast growth factor 10 (Homo sapiens), sequence (O15520 whole entry, looked up): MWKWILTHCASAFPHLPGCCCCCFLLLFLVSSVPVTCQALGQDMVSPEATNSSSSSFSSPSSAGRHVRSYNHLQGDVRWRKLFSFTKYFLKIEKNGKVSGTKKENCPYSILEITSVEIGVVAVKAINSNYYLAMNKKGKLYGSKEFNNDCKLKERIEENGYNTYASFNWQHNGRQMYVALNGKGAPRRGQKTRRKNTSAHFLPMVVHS
# Left-right determination factor 2 (Homo sapiens), sequence (O00292 whole entry, looked up): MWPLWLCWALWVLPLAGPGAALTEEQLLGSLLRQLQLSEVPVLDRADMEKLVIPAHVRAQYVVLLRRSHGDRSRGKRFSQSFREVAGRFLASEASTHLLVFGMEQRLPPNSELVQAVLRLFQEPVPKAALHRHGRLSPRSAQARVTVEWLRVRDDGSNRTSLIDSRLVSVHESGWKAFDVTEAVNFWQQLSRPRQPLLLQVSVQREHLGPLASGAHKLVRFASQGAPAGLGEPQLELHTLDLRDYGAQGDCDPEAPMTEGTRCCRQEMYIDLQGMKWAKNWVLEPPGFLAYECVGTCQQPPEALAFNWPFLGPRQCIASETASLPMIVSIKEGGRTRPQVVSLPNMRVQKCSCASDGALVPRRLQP
# Follistatin-related protein 3 (Homo sapiens), sequence (O95633 whole entry, looked up): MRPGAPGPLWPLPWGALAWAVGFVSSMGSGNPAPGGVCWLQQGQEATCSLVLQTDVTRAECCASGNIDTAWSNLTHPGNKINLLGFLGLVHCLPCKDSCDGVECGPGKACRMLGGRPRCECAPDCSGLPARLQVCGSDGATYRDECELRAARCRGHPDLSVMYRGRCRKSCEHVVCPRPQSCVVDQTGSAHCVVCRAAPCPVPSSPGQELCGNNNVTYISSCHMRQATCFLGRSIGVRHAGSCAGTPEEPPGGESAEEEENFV
Compound,composite z-score [1],composite z-score [2],composite z-score [3],z-score [4],composite z-score [5],composite z-score [6],composite z-score [7],composite z-score [8],composite z-score [9],composite z-score [10],composite z-score [11],z-score [12],composite z-score [13],composite z-score [14],composite z-score [15],composite z-score [16],composite z-score [17],composite z-score [18],composite z-score [19],composite z-score [20]
CO[C@@H]1COC(=O)CC=C[C@@H](C)[C@@H]2C=C[C@H](O)[C@@H](COC(=O)CCC[C@H]1C)O2,0.686,-0.177,-0.899,-1.09 (inactive),0.375,0.329,1.21,1.11,1.25,1.45,-1.05,-1.96,1.31,-0.859,-1.7,-0.0721,0.211,-0.0755,0.962,-0.394
CCOC(=O)NN=C1C[C@@H](O)[C@@H](O)[C@@H]2[C@@H]3C(=O)N(C[C@@H]4CCCO4)C(=O)[C@@H]3CC[C@@H]12,0.419,-0.147,-0.133,0.104 (inactive),0.137,0.197,0.364,0.342,-0.0134,-0.0039,0.396,0.353,0.238,-0.375,-0.32,-0.0721,-0.273,-0.0428,0.584,-0.189
CCOC(=O)NN=C1C[C@@H](O)[C@@H](O)[C@@H]2[C@@H]3C(=O)N(C4CCCCC4)C(=O)[C@@H]3CC[C@H]12,0.253,0.135,-0.0663,0.035 (inactive),0.38,0.518,0.416,0.333,0.701,-0.341,0.0361,-0.314,0.511,-0.101,-0.469,-0.128,0.199,-0.245,0.217,-0.177
CC(C)(C)N1C(=O)[C@H]2[C@H]3[C@H](O)[C@H](O)CC(=NOCc4ccccc4)[C@@H]3CC[C@H]2C1=O,0.616,-0.192,0.24,-1.07 (inactive),0.97,0.535,0.455,0.988,1.59,0.528,0.093,0.656,1.08,-0.266,-0.717,-0.0194,-0.0146,-0.352,0.593,1.19
O=C1[C@H]2[C@H]3[C@H](O)[C@H](O)CC(=NO[C@@H]4O[C@H](CO)[C@@H](O)[C@H](O)[C@H]4O)[C@H]3CC[C@H]2C(=O)N1Cc1ccccc1,0.366,-0.223,-0.752,-0.741 (inactive),0.437,0.656,0.426,0.0042,-0.566,-1.42,0.386,0.322,0.652,-0.058,-0.534,0.0044,-0.209,0.124,0.135,0.784
C#C[C@@H]1Oc2ccccc2S(=O)(=O)N2CCC[C@H]12,-0.298,-0.105,-0.246,0.712 (inactive),0.111,-0.859,0.304,-0.0777,0.407,0.807,-0.638,0.206,0.273,-0.593,-0.867,0.0391,0.0893,0.186,0.237,-0.302
CN(C)CCCNC(=O)[C@@H]1c2ccccc2C(=O)N(Cc2ccccc2)[C@H]1c1ccc(CO)cc1,0.0072,0.189,0.341,-0.00771 (inactive),-0.952,-0.383,-0.254,0.433,-0.354,1.33,-0.176,-1.24,0.186,-0.177,-0.981,-0.0527,-0.281,0.366,-0.668,-0.261
O=C1[C@H]2[C@H]3[C@H](O)[C@H](O)CC(=NO[C@@H]4O[C@H](CO)[C@@H](O)[C@H](O)[C@H]4O)[C@@H]3CC[C@H]2C(=O)N1c1ccc(F)cc1F,0.406,-0.157,-0.445,-0.244 (inactive),0.794,0.703,0.541,0.608,0.451,-0.114,0.343,0.434,0.428,-0.364,-0.561,-0.12,0.284,-0.349,0.467,0.161
CC(C)NC(=O)[C@@]1(c2ccc([N+](=O)[O-])cc2)CC(=O)N(CC23CC4CC(CC(C4)C2)C3)[C@@H]1c1ccc(CO)cc1I,0.504,0.921,0.197,0.278 (inactive),0.0738,1.12,0.353,0.252,0.208,0.197,1.36,-3.4,0.0161,0.613,0.273,-0.0107,0.0796,-0.41,0.981,0.442
COCCOC(=O)N1C(=O)[C@@]2(c3cc(C#CCNC(N)=O)ccc31)[C@H](c1ccc(O)cc1)N1[C@H](c3ccccc3)[C@H](c3ccccc3)OC(=O)[C@H]1[C@@H]2C(=O)N1CCCCCCC1,1.08,0.614,0.356,-0.364 (inactive),1.25,0.43,0.611,1.38,0.969,0.85,1.13,-0.768,0.817,-0.0989,-0.218,-0.0718,0.108,-0.559,0.774,0.413
O=C1C[C@@H](O)[C@@H](O)[C@@H]2[C@@H]3C(=O)N(c4cccc(Oc5ccccc5)c4)C(=O)[C@@H]3CC[C@@H]12,0.87,-0.0115,-0.464,0.0249 (inactive),0.806,0.655,0.387,0.925,0.987,-0.0789,0.994,-0.197,0.962,0.77,-0.261,-0.0327,-0.206,-0.4,0.613,0.106
